Results filed as inconclusive are left out. Some structures have more than one record in an assay (separate samples or runs), and their calls can disagree. Active and inactive are the calls of the source. How the source made its calls: active means hit-call score of the fitted dose curve at least 0.9, where 1 is the maximum; inconclusive means response in the unintended direction; inactive means score below 0.9.
Assay: ACEA_AR_agonist_AUC_viability: ACEA Biosciences xCELLigence Real-Time Cell Analysis on Androgen Receptor Agonism for Viability (AID 2283775);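 on AC50: viability read 80 hours after compound addition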
Protocol: ACEA_AR_agonist is a cell-based, single-readout assay that uses 22Rv1, a human prostate cancer cell line, with measurements taken at 80 hours after chemical dosing in a 384-well plate, although TO5 and TO6 (mc0.srcf) used a 96-well plate. Differences in plate size can be ignored given data normalization.ACEA_AR_80hr is one of two assay component(s) measured or calculated from the ACEA_AR assay. It is designed to make measurements of real-time cell-growth kinetics, a form of growth reporter, as detected with electrical impedance signals by Real-Time Cell Electrode Sensor (RT-CES) technology.Data from the assay component ACEA_AR_AUC_viability was analyzed in the positive analysis fitting direction relative to DMSO as the negative control and baseline of activity. Using a type of growth reporter, loss-of-signal activity can be used to understand changes in the viability. Furthermore, this assay endpoint can be referred to as a secondary readout, because this assay has produced multiple assay endpoints where this one serves a viability function. To generalize the intended target to other relatable targets, this assay endpoint is annotated to the cell cycle intended target family, where the subfamily is cytotoxicity.
The xCELLigence system Multi-E-Plate stations were used to measure the time-dependent response to chemicals. Each compound was tested in an eight-point, 1:4 serial dilution series starting at a maximum final concentration of 100 uM. A maximum starting concentration of 0.5% DMSO was present in the 100 uM chemical samples and was diluted along with the test article dilution series. The screen was performed in biological duplicate using two separate, 96-well, E-Plates 96 for each dilution series (n = 2). Positive controls (MG132 and testosterone) and a negative control (assay media) were tested in quadruplicate on each testing plate. Then, 0.5% and 0.125% DMSO were tested in duplicates in each plate to serve as solvent controls for the 2 highest concentrations of testing compounds: 100 uM and 25 uM. Reference compounds were tested with 8 concentrations with 1:5 serial dilutions. All screening was carried out by ACEA Biosciences, Inc. (San Diego, CA). 22Rv1 cells purchased from ATCC were maintained in media supplemented with 10% fetal bovine serum (FBS). Before screening, 22Rv1 cells were preconditioned in assay medium. Cells were then detached and seeded in E-Plates 96 in assay medium. After overnight monitoring of growth once every hour, compounds were added to […] cells and remained in the medium until the end of the experiment. Cellular responses were then recorded once every 5 min for the first 5 h, and once every hour for an additional 100 h.

Row | SMILES | AC50 | outcome
1 | CCCCC(CC)C(=O)O (configuration not stated) | 4.14 µM (active) | inactive
2 | CN(Cc1cnc2nc(N)nc(N)c2n1)c1ccc(C(=O)N[C@@H](CCC(=O)O)C(=O)O)cc1 | 0.787 µM (active) | –
3 | CCCCCCCCCCCC(=O)O | – | inactive
4 | CCCCC=O | – | inactive
5 | CCc1ccccc1O | – | inactive
6 | c1cnc2c(c1)ccc1cccnc12 | 3.4 µM (active) | –
7 | CC(O)COc1ccccc1 (configuration not stated) | – | inactive
8 | O=C1NS(=O)(=O)c2ccccc21 | – | inactive
9 | CCC(C)c1ccccc1O (configuration not stated) | – | inactive
10 | CCCCc1oc2ccccc2c1C(=O)c1cc(I)c(OCCN(CC)CC)c(I)c1 | 9.56 µM (active) | –
11 | NCc1cccc(CN)c1 | – | inactive
12 | CC(C)c1c(C(=O)Nc2ccccc2)c(-c2ccccc2)c(-c2ccc(F)cc2)n1CC[C@@H](O)C[C@@H](O)CC(=O)O | 4.23 µM (active) | –
13 | NS(=O)(=O)O | – | inactive
14 | CC(=O)Nc1ccc(O)cc1 | – | inactive
15 | Cc1cc(Cc2cc(C)cc(C(C)(C)C)c2O)c(O)c(C(C)(C)C)c1 | – | inactive
16 | CCCCCCCCCCCC | – | inactive

Row | SMILES | AC50 | outcome
17 | O=C(CCCN1CCC(O)(c2ccc(Cl)cc2)CC1)c1ccc(F)cc1 | 63.8 µM (active) | –
18 | NC(=NCCCCCCN=C(N)/N=C(\N)Nc1ccc(Cl)cc1)/N=C(\N)Nc1ccc(Cl)cc1 | 10.5 µM (active) | –
19 | CCCCc1ccc2ccccc2c1S(=O)(=O)O | 3.3 µM (active) | –
20 | Cc1cc(C(C)(C)C)c(O)c(C(C)(C)C)c1 | – | inactive
21 | CCCCCCCCCCCCOC(=O)c1cc(O)c(O)c(O)c1 | 7.6 µM (active) | –
22 | Cc1ccc(C)c(S(=O)(=O)O)c1 | – | inactive
23 | CC(C)[C@@H]1CC[C@@H](C)C[C@H]1O | – | inactive
24 | Cc1ccc(S(=O)(=O)O)cc1 | – | inactive
25 | Cc1cc(C(=C2C=CC(=Nc3ccc(S(=O)(=O)O)cc3)C=C2)c2ccc(Nc3ccc(S(=O)(=O)O)cc3)cc2)cc(S(=O)(=O)O)c1N | – | inactive
26 | NCCN | – | inactive
27 | COc1cc([N+](=O)[O-])ccc1N | – | inactive
28 | CN(C)CCOC(c1ccccc1)c1ccccc1 | – | inactive
29 | Cc1[nH]nc2c1N=C(c1ccccc1Cl)c1cc([N+](=O)[O-])ccc1N2 | 1.75 µM (active) | –
30 | OCC(CO)(CBr)CBr | – | inactive
31 | CCCCCCc1ccc(N)cc1 | – | inactive

Reference: PubChem BioAssay (EPA / NIEHS)
